Consider 10 compounds from PubChem BioAssay (NCATS).

Unmarked numbers belong to inactive results. Records with an inconclusive call do not appear. Calls of active or inactive are those of the source. Unless noted, the call rests on the fitted dose curve; in most records, active means well fitted curve in the direction sought with a large enough effect; inconclusive means small, poorly fitted or top-dose-only effect, or another doubt; inactive means no such curve, though single readings can be large; an effect the other way counts as inactive or inconclusive. Where only a bound is given, the exact number is not on record here.

Assay [1] deals with Glucocorticoid receptor (Homo sapiens) (UniProt P04150). As to the kind of experiment: GR-GFP Redistribution (AID 450;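 active means compounds whose dose series gives a full or clear partial fitted curve of increased nuclear translocation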; further: potency means the concentration at half of the fitted maximal effect).
Chain of Glucocorticoid receptor (Homo sapiens) (P04150 whole entry, looked up, the tested form may be a part): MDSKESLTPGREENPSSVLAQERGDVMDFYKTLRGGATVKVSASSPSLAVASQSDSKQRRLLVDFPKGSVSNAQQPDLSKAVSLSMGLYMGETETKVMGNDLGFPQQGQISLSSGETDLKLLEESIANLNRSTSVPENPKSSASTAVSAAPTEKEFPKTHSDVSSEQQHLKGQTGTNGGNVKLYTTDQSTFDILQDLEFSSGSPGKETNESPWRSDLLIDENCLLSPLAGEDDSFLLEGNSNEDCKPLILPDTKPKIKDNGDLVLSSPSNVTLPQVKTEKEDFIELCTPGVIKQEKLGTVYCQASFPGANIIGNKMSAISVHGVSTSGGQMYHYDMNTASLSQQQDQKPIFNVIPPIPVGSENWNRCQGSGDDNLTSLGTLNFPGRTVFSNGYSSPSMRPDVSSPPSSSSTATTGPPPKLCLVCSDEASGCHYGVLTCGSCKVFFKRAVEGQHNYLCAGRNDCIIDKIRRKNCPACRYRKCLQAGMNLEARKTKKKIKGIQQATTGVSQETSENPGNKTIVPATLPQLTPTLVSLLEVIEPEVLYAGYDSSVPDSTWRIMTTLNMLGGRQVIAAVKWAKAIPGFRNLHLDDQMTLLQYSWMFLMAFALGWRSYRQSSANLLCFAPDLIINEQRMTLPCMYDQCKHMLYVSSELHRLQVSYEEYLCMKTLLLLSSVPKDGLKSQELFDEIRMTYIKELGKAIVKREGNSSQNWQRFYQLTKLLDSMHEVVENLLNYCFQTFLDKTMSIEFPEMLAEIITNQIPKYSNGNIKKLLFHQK
Assay [2] shares this target. As to the kind of experiment: GR-EFC Redistribution (AID 451; calls by dose curve; further: potency means the concentration at half of the fitted maximal effect). The note with it: CHO-K1 GR-EFC translocation, beta-gal luminescence, 2 h. In outline: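 CHO-K1 cells expressing nuclear EA and GR-ED fragments of b-gal; compounds titrated up to 46 uM final, 2 h at 37 C. GR nuclear translocation read as complemented b-gal luminescence after 1 h RT detection.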
The target of assay [3] is Mitogen-activated protein kinase 10 (Mus musculus) (UniProt Q61831). Description: JNK3 AlphaScreen Assay (AID 530; active means well fitted curve in either direction with a large enough effect, not every such curve was filed as active;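 further: kinase came from lysate of stimulated human HepG2 cells; signal reports phosphorylation of biotinylated GST-cJun 1-79 at Ser73 with 10 µM ATP; series mostly up to about 57 µM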). In outline:
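Pre-activated (IL-1β/TNFα) JNK3 in HepG2 lysates phosphorylates biotin-GST-cJun(1-79), 10 uM ATP; anti-phospho-cJun(Ser73) AlphaScreen read at room temperature, pH 7.6 Tris buffer. Compounds pre-incubated 15 min as titrations.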

Assay [4] concerns the target Cytochrome P450 2C9 (Homo sapiens) (UniProt P11712). Description: qHTS Assay for Inhibitors and Substrates of Cytochrome P450 2C9 (AID 883). Further: nearly all actives have a fitted effect of over 60% in size. Further: potency means the concentration at half of the fitted maximal effect. In outline:
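10nM CYP2C9 + 100uM Luciferin-H (=KM), 25mM KPO4; cpd 10 min 37C; NADPH regen, 60 min 37C; stop/detect with P450 Glo-Buffer 20 min; luminescence. Norm. to 57uM sulphaphenazole as full inhibition.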

Assay [5] deals with Cytochrome P450 2D6 (Homo sapiens) (UniProt P10635). As to the kind of experiment: qHTS Assay for Inhibitors and Substrates of Cytochrome P450 2D6 (AID 891). Further: nearly all actives have a fitted effect of over 60% in size. Further: potency means the concentration at half of the fitted maximal effect. Put shortly: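 Human CYP2D6 (5 nM) with 30 uM Luciferin-ME EGE (at Km) in 100 mM KPO4, compound preincubated 10 min, then NADPH regeneration system for 60 min at room temperature. Luciferin read by luminescence; normalized to 1.43 uM quinidine.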
Chain of Cytochrome P450 2D6 (Homo sapiens) (P10635 whole entry, looked up): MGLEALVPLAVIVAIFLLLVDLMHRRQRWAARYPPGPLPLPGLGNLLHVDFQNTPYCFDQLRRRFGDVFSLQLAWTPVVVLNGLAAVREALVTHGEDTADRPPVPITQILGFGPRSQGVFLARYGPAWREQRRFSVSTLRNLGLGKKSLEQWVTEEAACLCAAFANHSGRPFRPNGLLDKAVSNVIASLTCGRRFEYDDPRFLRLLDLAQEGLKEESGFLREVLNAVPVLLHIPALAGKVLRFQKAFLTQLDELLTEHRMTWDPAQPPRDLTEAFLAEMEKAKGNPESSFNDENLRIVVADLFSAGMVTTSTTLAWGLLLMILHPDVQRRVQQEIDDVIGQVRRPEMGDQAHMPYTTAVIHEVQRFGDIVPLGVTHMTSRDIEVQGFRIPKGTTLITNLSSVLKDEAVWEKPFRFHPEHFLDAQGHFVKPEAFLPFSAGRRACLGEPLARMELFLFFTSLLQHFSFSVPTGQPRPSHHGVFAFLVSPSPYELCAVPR
(In general: In qHTS, concentration-response curves come from the screen itself.)

For assay [6], the target named is Cytochrome P450 2C19 (Homo sapiens) (UniProt P33261). As to the kind of experiment: qHTS Assay for Inhibitors and Substrates of Cytochrome P450 2C19 (AID 899). Further: nearly all actives have a fitted effect of over 60% in size. Further: potency means the concentration at half of the fitted maximal effect. Put shortly: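 Luminescent read-out of luciferin formed from Luciferin-H EGE (10uM, equal to KM). Enzyme 5nM in 50mM KPO4; compound added, 10 min at 37C, then NADPH regenerating system for 60 min at 37C. Full inhibition defined by 57uM ketoconazole.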
Chain of Cytochrome P450 2C19 (Homo sapiens) (P33261 whole entry, looked up): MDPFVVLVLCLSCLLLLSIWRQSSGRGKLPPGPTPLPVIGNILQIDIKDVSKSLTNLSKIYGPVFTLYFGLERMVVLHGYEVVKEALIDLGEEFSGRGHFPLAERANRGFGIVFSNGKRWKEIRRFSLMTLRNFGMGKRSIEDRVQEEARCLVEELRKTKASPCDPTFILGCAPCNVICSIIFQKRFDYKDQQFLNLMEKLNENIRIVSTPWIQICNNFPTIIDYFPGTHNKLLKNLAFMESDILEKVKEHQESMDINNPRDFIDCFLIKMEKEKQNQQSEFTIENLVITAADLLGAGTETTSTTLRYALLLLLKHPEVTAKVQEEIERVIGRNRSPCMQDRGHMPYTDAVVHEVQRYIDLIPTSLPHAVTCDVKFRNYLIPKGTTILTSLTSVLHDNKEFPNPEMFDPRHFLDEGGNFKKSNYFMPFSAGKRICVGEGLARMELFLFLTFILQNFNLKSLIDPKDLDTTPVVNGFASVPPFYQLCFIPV

Assay [7] deals with 3',5'-cyclic-AMP phosphodiesterase 4B (Homo sapiens) (UniProt Q07343). Description: qHTS Assay for Inhibitors of PDE-IV (AID 607; active means well fitted activation curve with a large enough effect in the main read-out, with a control signal flat, not every such curve was filed as active). In outline:
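HEK293 ACTOne cells with CNG channel (1000/well), endogenous PDE4; membrane potential dye, compounds up to 22.9 uM final. Fluorescence Ex 535/Em 590; RO 20-1724 (100 uM final) as reference.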

The target of assay [8] is Cytochrome P450 3A4 (Homo sapiens) (UniProt P08684). As to the kind of experiment: qHTS Assay for Inhibitors and Substrates of Cytochrome P450 3A4 (AID 884). Further: potency means the concentration at half of the fitted maximal effect; nearly all actives have a fitted effect of over 50% in size. In outline:
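20 nM human CYP3A4 with 25 uM Luciferin-PPXE (at KM) in 200 mM KPO4, preincubated 10 min with compound; NADPH regeneration started a 60 min RT reaction. Luciferin detected by luminescence, normalized to 57 uM ketoconazole as full inhibition.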

For assay [9] the target is unchanged. As to the kind of experiment: qHTS Assay for Activators of Cytochrome P450 3A4 (AID 885). Further: nearly all actives have a fitted effect of over 65% in size. Put shortly:
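Human CYP3A4 (20 nM) with Luciferin-PPXE at 25 uM (its KM) in 200 mM KPO4; 10 min compound preincubation, then NADPH regeneration and 60 min reaction at RT. Luciferin read by luminescence; normalized to 57 uM ketoconazole full inhibition.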

Assay [10] deals with DNA dC->dU-editing enzyme APOBEC-3G (Homo sapiens) (UniProt Q9HC16). As to the kind of experiment: qHTS for inhibitors of Vif-A3G interactions: Validation (AID 588379). Put shortly: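 HeLa cells stably expressing Vif and A3G-eYFP, 700 cells/well, incubated overnight at 37 deg C, then exposed to compound overnight at 37 deg C. Inhibition of Vif-mediated degradation read as increased yellow fluorescence (Ex 488/Em 500-530) by laser-scanning cytometry.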
Chain of DNA dC->dU-editing enzyme APOBEC-3G (Homo sapiens) (Q9HC16 whole entry, looked up): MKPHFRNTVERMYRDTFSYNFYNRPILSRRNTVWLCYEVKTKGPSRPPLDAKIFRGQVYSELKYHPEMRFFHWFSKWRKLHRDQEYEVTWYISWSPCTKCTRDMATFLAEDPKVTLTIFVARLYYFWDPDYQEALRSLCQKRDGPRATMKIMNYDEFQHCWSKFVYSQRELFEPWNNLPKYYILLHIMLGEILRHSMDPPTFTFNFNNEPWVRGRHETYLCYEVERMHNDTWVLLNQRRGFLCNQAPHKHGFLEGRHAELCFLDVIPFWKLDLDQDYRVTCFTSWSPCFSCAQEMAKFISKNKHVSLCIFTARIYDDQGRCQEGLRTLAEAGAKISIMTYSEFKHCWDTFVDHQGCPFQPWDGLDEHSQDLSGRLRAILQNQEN

Chain of Cytochrome P450 2C9 (Homo sapiens) (P11712 whole entry, looked up): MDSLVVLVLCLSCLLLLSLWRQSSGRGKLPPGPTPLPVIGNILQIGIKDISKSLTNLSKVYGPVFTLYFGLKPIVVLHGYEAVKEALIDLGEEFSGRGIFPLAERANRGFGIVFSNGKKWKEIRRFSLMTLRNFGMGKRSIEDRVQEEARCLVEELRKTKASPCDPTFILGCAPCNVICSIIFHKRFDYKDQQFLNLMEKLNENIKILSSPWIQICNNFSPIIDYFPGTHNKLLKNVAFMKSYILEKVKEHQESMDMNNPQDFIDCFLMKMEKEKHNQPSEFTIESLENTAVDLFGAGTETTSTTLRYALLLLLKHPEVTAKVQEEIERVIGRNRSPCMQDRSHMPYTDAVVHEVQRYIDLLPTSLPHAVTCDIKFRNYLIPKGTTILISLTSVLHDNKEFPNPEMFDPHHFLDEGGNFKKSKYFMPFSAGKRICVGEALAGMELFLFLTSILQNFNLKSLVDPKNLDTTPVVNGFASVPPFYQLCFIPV
Chain of 3',5'-cyclic-AMP phosphodiesterase 4B (Homo sapiens) (Q07343 whole entry, looked up): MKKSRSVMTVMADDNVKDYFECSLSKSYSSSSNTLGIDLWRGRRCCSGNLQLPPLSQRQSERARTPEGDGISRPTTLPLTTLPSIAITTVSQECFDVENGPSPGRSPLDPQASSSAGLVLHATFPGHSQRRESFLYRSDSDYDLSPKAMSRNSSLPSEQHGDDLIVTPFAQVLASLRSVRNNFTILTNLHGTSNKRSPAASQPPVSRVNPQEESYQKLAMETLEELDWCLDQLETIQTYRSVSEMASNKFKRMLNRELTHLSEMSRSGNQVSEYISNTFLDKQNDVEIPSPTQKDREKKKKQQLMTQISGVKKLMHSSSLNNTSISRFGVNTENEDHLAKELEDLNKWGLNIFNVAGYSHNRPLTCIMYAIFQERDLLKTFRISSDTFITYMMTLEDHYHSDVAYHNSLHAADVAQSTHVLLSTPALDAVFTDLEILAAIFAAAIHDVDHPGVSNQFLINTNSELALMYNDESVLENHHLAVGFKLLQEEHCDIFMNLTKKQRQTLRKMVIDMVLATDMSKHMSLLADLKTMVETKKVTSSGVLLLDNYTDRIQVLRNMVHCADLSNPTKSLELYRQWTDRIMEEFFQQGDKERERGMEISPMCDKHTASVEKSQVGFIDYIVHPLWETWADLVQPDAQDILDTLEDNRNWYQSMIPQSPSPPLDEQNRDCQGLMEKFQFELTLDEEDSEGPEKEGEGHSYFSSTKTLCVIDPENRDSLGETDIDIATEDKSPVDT
Chain of Cytochrome P450 3A4 (Homo sapiens) (P08684 whole entry, looked up): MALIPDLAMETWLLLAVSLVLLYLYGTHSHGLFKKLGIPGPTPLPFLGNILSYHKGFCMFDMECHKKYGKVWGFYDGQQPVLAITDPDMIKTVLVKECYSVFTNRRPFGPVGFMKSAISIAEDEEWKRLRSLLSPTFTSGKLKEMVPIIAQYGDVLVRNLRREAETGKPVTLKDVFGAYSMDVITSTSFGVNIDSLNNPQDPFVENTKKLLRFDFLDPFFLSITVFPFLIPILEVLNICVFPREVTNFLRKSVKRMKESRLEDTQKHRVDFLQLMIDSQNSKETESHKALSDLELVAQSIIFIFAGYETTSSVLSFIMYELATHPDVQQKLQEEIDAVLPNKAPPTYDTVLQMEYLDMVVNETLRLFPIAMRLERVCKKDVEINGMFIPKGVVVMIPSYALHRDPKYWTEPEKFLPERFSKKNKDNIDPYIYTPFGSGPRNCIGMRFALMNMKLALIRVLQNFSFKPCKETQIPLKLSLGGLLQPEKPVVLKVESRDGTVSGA

As to `COc1ccccc1N=Cc1nc(-c2ccccc2)oc1OC(C)=O`, the Potency in assay [1] was over 20.6 µM.

As to `Cc1c(C(=O)O)c(O)cc2c1C(=O)c1c(O)c([C@@H]3O[C@H](CO)[C@@H](O)[C@H](O)[C@@H]3O)c(O)c(O)c1C2=O`, the Potency in [1] and in assay [2] was over 46 µM in each case. The Potency result in assay [3], in assay [4], in assay [5] and in assay [6] was “inactive” each time.

As to `CCCCSc1nc(N)c(C#N)c(-c2cccs2)c1C#N`, the Potency in assay [1] was over 20.6 µM.

Regarding `CC(=O)OC[C@@H]1O[C@@H](Oc2cc(OC(C)=O)c3c(=O)cc(-c4ccc(OC(C)=O)c(OC(C)=O)c4)oc3c2)[C@H](OC(C)=O)[C@H](OC(C)=O)[C@@H]1OC(C)=O`, the Potency in [1] and in assay [2] was over 46 µM throughout. The Potency entry in [3], in assay [4], in assay [5] and in [6] was “inactive” each time.

Regarding `O=C1C[C@H](c2ccccc2)Oc2cc(O)cc(O)c21`, the Potency was over 46 µM in assay [1]; over 46 µM in assay [2]; 12.6 µM (active) in assay [4]; 12.6 µM (active) in [8]; 20 µM (active) in [5]; 0.631 µM (active) in assay [6]. Besides, the Potency entry in assay [3], in [7] and in assay [9] was “inactive” each time. The compound was classed as inactive in assay [10].

Take `COc1ccc2c(=O)cc(-c3ccccc3)oc2c1O`: the Potency in assay [1] was over 46 µM; in [2], over 46 µM; in [6], 5.01 µM (active). Besides, the Potency result in [3], in assay [7], in assay [9] and in [5] was “inactive” in each case. The result in assay [10] was inactive.

`CSc1nc(N)nc(SCC(=O)C23CC4CC(CC(C4)C2)C3)c1C#N`: in [1], the Potency is over 20.6 µM.

On to `COc1ccc(C(=O)[C@H]2[C@H]3[C@@H](C(=O)[C@@H]4OC[C@H]3O4)[C@H]3C=Cc4ccccc4N32)c(OC)c1`, for which the Potency in [1] and in [2] was over 46 µM each time. Moreover, the Potency entry in assay [3], in [7] and in assay [5] was “inactive” throughout.

With `C[C@H]1[C@H](C)CC[C@@]2(C(=O)O)CC[C@]3(C)C(=CC[C@@H]4[C@@]5(C)CC[C@H](O)C(C)(C)[C@@H]5CC[C@@]43C)[C@@H]12`, the Potency in [1] and in assay [2] was over 46 µM each time. For the same compound, the Potency entry in assay [3] and in [7] was “inactive” each time.

As for `Nc1nonc1C(=O)NCCN=Cc1cc(Cc2ccccc2)cc(Br)c1O`, the Potency in assay [1] was over 20.6 µM.
